Source: PubChem BioAssay AID651635 (National Center for Advancing Translational Sciences (NCATS), 2012)
Among all 400,000 compounds or so, about 1,900 (0.47%) were called active. Not shown: some 14% with an inconclusive outcome. For the sample, actives were picked, then their nearest neighbours and some compounds at random. A number with no mark means an inactive call. Calls come from the whole dose curve; as a rule, active = well fitted cell-killing curve with a large enough effect; inconclusive = small, poorly fitted or top-dose-only effect, or effect the other way; inactive = no such curve, though single readings can be large or run the other way.

Test: Viability Counterscreen for Primary qHTS for Inhibitors of ATXN expression; note: nearly all actives have a fitted effect of over 40% in size
Conditions: S2 cells (HEK-293 line with an ATXN2-luciferase reporter) viability, CellTiter-Fluor protease fluorescence, 24 h; series mostly up to 56.7 µM; activity change, negative = cytotoxicity: at the top concentration
Excerpt: Spinocerebellar ataxia type 2 (SCA2) is a multisystem neurodegenerative disease caused by a dominantly-acting mutation leading to expansion of a polyQ domain in the ataxin-2 protein (ATXN2). SCA2 patients develop progressive ataxia and later lose function in other neuronal systems. Prominent parkinsonian signs develop in some patients. Similar to many neurodegenerative disorders, no symptomatic or disease-modifying treatments are known.
The primary objective of the proposed research is to identify compounds inhibiting ATXN2 expression and to test them for efficacy in SCA2 mouse models. To this end, we have developed a cell-based assay paired with an in vivo mouse model using identical luciferase expression constructs. This approach takes advantage of an ATXN2-luciferase transgene, with the luciferase gene flanked by the upstream and downstream portions of the ATXN2 gene. This primary assay was tested against the NIH Molecular Libraries Small Molecule Repository (MLSMR).
NIH Chemical Genomics Center [NCGC]
NIH Molecular Libraries Probe Centers Network [MLPCN]
Assay Submitter (PI): Daniel Scoles, University of Utah
PROTOCOL TABLE (as described by Inglese J, Shamu CE and Guy RK. 2007)
SEQUENCE No. (e.g., 1, 2, 3, etc.); […] (e.g., Cells, Incubation, Reagent, etc.); VALUE; DESCRIPTION.
1; Cells; 4 uL; white, solid bottom, 1536-well Greiner assay plate.
2; Incubation; 2 hr; 37 degree C in 5% humidified CO2.
3; Compounds; 23 nL; Kalypsis pintool (Wako USA) equipped with a 1536-well pin head.
4; Incubation; 24 hr; 37 degree C in 5% humidified CO2.
5; Reagent; 1 uL; Gly-Phe-7-Amino-4-trifluoromethylcoumarin.
6; Incubation; 30 min; 37 degree C in 5% humidified CO2.
7; Detection; Fluorescence; ViewLux plate reader (PerkinElmer).
8; Reagent; 3 uL; SteadyGlo luciferase solution (Promega).
9; Incubation; 5 min; room temperature.
10; Detection; Luminescence; ViewLux plate reader (PerkinElmer).
NOTES (numbers refer to Sequence numbers above)
1. S2 cells expressing ATXN2-luciferase reporter were suspended in phenol-red free DMEM and dispensed in assay plates using a Multidrop Combi dispenser (Thermo Fisher Scientific).
2. Assay plates were incubated. Evaporation was prevented by covering assay plates with metal lids containing holes to allow gas diffusion.
3. […] Vehicle-only plates, with DMSO being pin-transferred to columns 5-48, were inserted uniformly at the beginning and the end of each library to monitor and record any shifts in assay performance.
5. 125 uM Gly-Phe-7-Amino-4-trifluoromethylcoumarin (MP Biomedicals) working concentration was used at a final concentration of 25 uM.
7. To assess cell viability; the assay plates were read using the ViewLux high-throughput CCD imager (PerkinElmer), wherein single end-point fluorescence measurement was acquired (excitation 405/10; emission 540/25 nm).
8. Detection reagent SteadyGlo Luciferase (Promega) was added to the assay plate.
10. Luminescence is then measured on the ViewLux imager equipped with a clear emission filter using a 2 sec exposure. All screening operations were performed on a fully integrated robotic system (Kalypsys) containing one RX-130 and two RX-90 anthropomorphic robotic arms (Staubli).
Inglese J, Shamu CE and Guy RK, Reporting data from high throughput screening of small molecule libraries, Nature Chemical Biology, 2007, 3(8): 438-441. doi.org/10.1038/nchembio0807-438.
Potency is the fitted concentration of half-maximal effect.

Row | SMILES | activity change, negative = cytotoxicity [%] | Potency
1 | COc1ccc(C2OC(CCc3ccccc3)Cc3[nH]c(=S)[nH]c(=O)c32)cc1 (centres undefined) | -35.3 | 
2 | CCC1CN(CCNC(=O)c2cccc(C)n2)Cc2cc(OC)ccc2O1 (centres undefined) | -11.5 | 
3 | CC(=O)Nc1ccc(C=Cc2ccc([N+](=O)[O-])cc2)cc1 | -4.99 | 
4 | O=C(CSc1ncn[nH]1)NCc1ccc2c(c1)OCO2 | -17 | 
5 | COc1ccccc1C(=O)N[C@@H]1c2ccccc2C2(CCN(C(=O)c3csnn3)CC2)[C@H]1OC | -12.9 | 
6 | COc1cncc(-c2cnc3sc(NCCc4ccccn4)nn23)c1 | 2.53 | 
7 | COc1cc(=O)n2c(c1C(=O)N(C)Cc1nonc1C)CCN(C(=O)c1ccc(C)cc1C)CC2 | -16.8 | 
8 | CC(=O)Nc1cc(C(=O)N2CCc3c(Cl)cccc3C2)cc2ncn(CCc3ccccn3)c12 | -11.4 | 
9 | COc1ccc(/C(C)=N\NC(=O)c2ccc(-c3ccccc3)cc2)c(F)c1 | -19.8 | 
10 | CCc1ccccc1NC(=O)[C@@H]1CCC(=O)N1C1OC(=O)c2c1ccc(OC)c2OC (some centres undefined) | -5.58 | 
11 | COc1cccc(CNc2nc3cc(-c4csc5ccccc45)sc3c(=O)n2C)c1 | -21.8 | 
12 | COc1ccc2c(c1OC)C(=O)OC2Nc1nc(-c2ccccc2)cs1 (centres undefined) |  | 20 µM (active)
13 | O=C(NCC(c1ccc2c(c1)OCO2)N1CCN(c2ccccc2)CC1)C(=O)Nc1ccccc1F (centres undefined) | 1.03 | 
14 | COc1ccccc1CCNS(=O)(=O)c1cn(C)nc1C | -9.41 | 
15 | CC(=O)Oc1ccccc1C(=O)Nc1ncc([N+](=O)[O-])s1 |  | 39.8 µM (active)
16 | CC(O)CNCCOc1cccc(Oc2ccccc2)c1 (centres undefined) | -31 | 
17 | O=C(/C=C/Sc1ncn[nH]1)c1ccc(Cl)cc1 |  | 25.1 µM (active)
18 | O=C(NCCOc1ccccc1)c1ccccc1F | -18.6 | 
19 | O=[N+]([O-])c1c(NCCO)cc(Sc2nc3ccccc3s2)c2nonc12 |  | 20 µM (active)
20 | c1ccc(C[C@H]2CNCCN2CCC23CC4CC(CC(C4)C2)C3)cc1 |  | 31.6 µM (active)
21 | CC(C)(C)C1CCc2c(sc(NC(=O)c3ccccc3F)c2C(=O)N2CCCCC2)C1 (centres undefined) | -15.6 | 
22 | CCCCNC(=O)C(C)N(CCN(C)C)C(=O)CCCCCN1C(=O)NC(c2ccc(Cl)cc2)C(C(=O)OCc2ccccc2)=C1C (centres undefined) |  | 22.4 µM (active)
23 | CC(C)(C)c1ccc(S(=O)(=O)Nc2ccc(O)c(Sc3nc4ccccc4s3)c2)cc1 | -34.1 | 
24 | CCOC(=O)[C@]12CCC=C1N(Cc1ccco1)C(=O)[C@H](CC(=O)NCc1cccc(C(F)(F)F)c1)C2 | -31.8 | 
25 | CCC1(C2CCN(Cc3cccnc3)CC2)NC(=O)N(CC2COc3ccccc3O2)C1=O (centres undefined) | -2.28 | 

Row | SMILES | activity change, negative = cytotoxicity [%] | Potency
26 | CC(C)C[C@H]1CNC(=S)N1C[C@H]1CCCN1C[C@H](Cc1ccc(O)cc1)N1C[C@H](Cc2ccc(O)cc2)N(CC2CCCCC2)C1=S |  | 31.6 µM (active)
27 | CC(C)Oc1ccc(CN2CCC2(C)C(=O)NCc2ccc(C(F)(F)F)cc2)cc1 (centres undefined) | -28.4 | 
28 | COc1cc(Cn2c3ccc(NC(=O)CC(C)c4ccccc4)cc3c(=O)n2C)ccc1F (centres undefined) | -29.6 | 
29 | C=CCC[C@@H](Cc1ccc(F)cc1)C(=O)O[C@H](CNC(=O)[C@H](CC=C)CC(=O)N(CCO)Cc1ccccc1)c1ccccc1 |  | 25.1 µM (active)
30 | CCc1ccc2c(c1)C1(NN=C(c3ccccc3)S1)C(=O)N2 (centres undefined) |  | 3.16 µM (active)
31 | CCC(=O)Nc1ccc(Nc2nc(Cl)nc(Nc3ccc(NC(=O)CC)cc3)n2)cc1 | 11.2 | 
32 | CC1CCCN(CC(=O)Nc2cc(Cl)ccc2Oc2ccccc2)C1 (centres undefined) | 16.2 | 
33 | CCCCOCCOC(=O)c1cccnc1 |  | inactive
34 | CN1CCCCCC1C(=O)NCCN1Cc2ccccc2OC(c2ccsc2)C1 (centres undefined) | -11.5 | 
35 | COc1cccc(CSc2nc3nc(C)cc(C)n3n2)c1 | 2.32 | 
36 | CC1=NNC(=O)C1CCC(=O)N/N=C(\C)c1ccc(Cl)cc1 (centres undefined) | -20.8 | 
37 | C=CCC[C@H](Cc1ccc(F)cc1)C(=O)OC[C@@H](NC(=O)[C@@H](CC=C)CC(=O)N[C@H](CO)Cc1ccccc1)C(C)(C)C |  | 31.6 µM (active)
38 | COc1ccc(F)c(CN2CCC3(CCC(CNC(=O)c4ccn(C)n4)O3)CC2)c1 (centres undefined) | -17 | 
39 | CCN1C(=O)N[C@@H](c2ccccc2)C(C(=O)OC)=C1C | 0.354 | 
40 | COc1ccc(C(O)c2nc(-c3ccc(OC)nc3)cs2)cc1 (centres undefined) | -24.5 | 
41 | O=C(CCc1ccc(O)cc1)NN=Cc1cc(Br)ccc1O | -7.67 | 
42 | CCOC(=O)C1=C(c2ccc(OC)cc2)C(=O)c2ccccc2C1=O |  | 6.31 µM (active)
43 | Cc1cnc(C(=O)N2CCOc3ccc(CN4CCCC(C(=O)c5cccnc5)C4)cc3C2)[nH]1 (centres undefined) | -20.4 | 
44 | COc1ccc(CN(C)CCn2cc(C(=O)N3CCSCC3)nn2)cc1C | -7.73 | 
45 | CCCc1c2oc(C(=O)O)cc(=O)c2cc2c(=O)cc(C(=O)O)n(CC)c12 | -0.84 | 
46 | COc1ccc(NC(=O)C(=O)NCc2ccco2)cc1 | -3.97 | 
47 | CCC1CN(CCNC(=O)c2cccnc2C)Cc2cc(OC)ccc2O1 (centres undefined) | -4.97 | 
48 | C[C@@H]1CN(Cc2ccc3c(c2)CN(Cc2ccc(Oc4ncccn4)cc2)CCO3)C[C@H](C)O1 | -1.79 | 
49 | O=C(CSc1n[nH]c(=O)n1-c1ccccc1)Nc1ccccc1C(F)(F)F | -31.4 | 
